PNC inhibitor = inhibitors of perinucleolar compartment assembly | activity change (PNC), negative = inhibition, % at 10 µM | AID 2417 | hit rate 3.1% among 140,000 | PC3M PTB-GFP, PNC prevalence imaging, 16 h; hits give low values;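 active = readout at or below -70, meaning at least 70% loss of cells showing the perinucleolar compartment, a nuclear body marking cancer cells; inconclusive = readout between -30 and a set limit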
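PC3M cells stably expressing PTB-GFP, 750–1000 cells/well, treated 16 h at 37 °C with compound (23 nl of library stock), in duplicate. After paraformaldehyde fixation and Hoechst stain, imaged at 20x; PNC prevalence scored by image analysis.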
GLA inh pH 4.5 = alpha-galactosidase A (human) inhibition, pH 4.5; P06280; purified enzyme, 4-MU-alpha-Gal fluorescence, pH 4.5; activity change, negative = inhibition, % at 105 µM; 230,000 tested, under 10 active
Target sequence (P06280 whole entry, looked up): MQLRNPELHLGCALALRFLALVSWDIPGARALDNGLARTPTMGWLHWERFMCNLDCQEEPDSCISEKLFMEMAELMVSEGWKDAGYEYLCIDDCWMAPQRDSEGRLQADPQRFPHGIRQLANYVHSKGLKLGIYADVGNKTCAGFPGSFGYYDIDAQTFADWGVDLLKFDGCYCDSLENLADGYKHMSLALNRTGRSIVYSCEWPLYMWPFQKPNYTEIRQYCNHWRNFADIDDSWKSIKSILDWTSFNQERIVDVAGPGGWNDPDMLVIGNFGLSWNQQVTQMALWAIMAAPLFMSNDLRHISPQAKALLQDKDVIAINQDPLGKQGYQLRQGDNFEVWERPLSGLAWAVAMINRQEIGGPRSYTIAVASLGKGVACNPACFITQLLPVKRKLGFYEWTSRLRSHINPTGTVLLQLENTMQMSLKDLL
HPGD inh = inhibitors of human 15-hydroxyprostaglandin dehydrogenase (HPGD); P15428; purified HPGD, NADH fluorescence kinetic, PGE2 substrate; Potency, µM, usual class: inhibitors; hit rate 4.3% among 150,000; AID 894; active = well fitted inhibition curve with a large enough effect, not every such curve was filed as active; inconclusive = small, poorly fitted or top-dose-only effect, or another doubt; inactive = no such curve, though single readings can be large or run the other way
Target sequence (P15428 whole entry, looked up): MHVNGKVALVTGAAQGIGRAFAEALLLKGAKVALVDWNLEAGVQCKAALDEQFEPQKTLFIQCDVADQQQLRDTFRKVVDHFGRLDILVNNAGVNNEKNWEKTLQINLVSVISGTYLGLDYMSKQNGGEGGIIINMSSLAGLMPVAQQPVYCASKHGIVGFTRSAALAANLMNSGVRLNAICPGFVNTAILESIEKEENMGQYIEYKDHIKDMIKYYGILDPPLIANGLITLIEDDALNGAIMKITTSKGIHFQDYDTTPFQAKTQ
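NADH formation kinetics: reaction with 30 uM PGE2 and 1 mM NAD+ (final), 20 nM enzyme, Tris-HCl pH 8 with Tween 20, after 15 min compound preincubation at room temperature. Fluorescence change, last versus first of five reads.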
GLA spleen mod = inhibitors or activators of human alpha-galactosidase in spleen homogenate. P06280. human spleen homogenate, 4MU-alpha-Gal fluorescence, 40 min. Potency, µM (top dose mostly 80 µM), actives largely listed as inhibitors. hit rate 0.008% among 240,000
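qHTS titration in buffer at pH 5.0. Alpha-galactosidase activity in spleen homogenate was measured via 4-methylumbelliferone release from 1 mM fluorogenic substrate after 40 min at 37C and a pH 10 stop. AC50 came from Hill fits of control-normalized data.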
ALDH1A1 block = blocks purified human ALDH1A1 activity. hit rate 7.3% among 220,000. Purified ALDH1A1, NADH fluorescence, propionaldehyde substrate. P00352. AID 1030. Potency, µM (highest dose often 75.3 µM), actives largely listed as inhibitors; active = well fitted inhibition curve with a large enough effect, not every such curve was filed as active; inconclusive = small, poorly fitted or top-dose-only effect, or another doubt; inactive = no such curve, though single readings can be large or run the other way
12-hLO inh = 12-hLO (ALOX12) enzyme inhibition; P18054; AID 1452; purified 12-hLO, xylenol orange hydroperoxide absorbance; Potency, µM (titrated, usually from 57.1 µM), most hits filed as inhibitors; hit rate 0.12% among 150,000; also: nearly all actives have a fitted effect of over 55% in size
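Purified human 12hLO (150 nM final) was preincubated with compounds for 15 min at room temperature in 25 mM Hepes pH 7.0, 0.01% Triton X-100, then reacted with 40 uM arachidonic acid for 30 min. Hydroperoxide was detected with ferrous iron/xylenol orange.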
A number is an active result; - = inactive; ? = inconclusive; . = no result shown; [ ] = dose if it differs, or a comment. Hits are enriched below; roughly 10% of the tested compounds scored in any of these assays. Unless noted, calls follow the shape of the dose curve; as a rule, active = well fitted curve in the direction sought with a large enough effect; inconclusive = small, poorly fitted or top-dose-only effect, or another doubt; inactive = no such curve, though single readings can be large; an effect the other way counts as inactive or inconclusive.

SMILES	PNC inhibitor	GLA inh pH 4.5	HPGD inh	GLA spleen mod	ALDH1A1 block	12-hLO inh
O=C(NNc1cccc(Cl)n1)Nc1ccc(Cl)cc1	-	-	-	-	?	-
O=C(O)CCCN1C(=O)/C(=C/C=C/c2ccco2)SC1=S	.	-	.	-	.	.
CCc1nnc(NS(=O)(=O)c2ccc(NC(=S)NC(=O)/C=C/c3ccc(OC)cc3)cc2)s1	-	-	?	-	2.5µM	-
Cc1ccc(NC(=O)c2cc(S(=O)(=O)c3ccccc3)ccc2Cl)cc1	-	-	-	-	10µM	-
CC(=O)c1ccc2c(c1)CC(C)C(=O)N2C (stereo not drawn)	?	-	?	-	-	-
Cc1ccc(-c2c(C(=O)NC(C)C)oc(=O)c3ccccc23)cc1	.	-	.	-	1.41µM	.
O=C(COc1ccccc1Br)NCc1ccco1	-	-	25µM	-	?	-
COc1ccc(C(=O)N2CCC3(CC2)CN(C(=O)Nc2cccc(C#N)c2)C3)cc1	.	.	-	-	-	-
Cc1c(Cl)cccc1NC(=S)NCCC(c1ccccc1)c1ccccc1	?	-	-	-	?	7.9µM
O=C(CSc1ccc2nnc(CCNS(=O)(=O)c3ccccc3)n2n1)Nc1nc2ccccc2s1	-	-	-	-	25.1µM	-
c1ccc(CCc2nn3c(C4COc5ccccc5O4)nnc3s2)cc1 (stereo not drawn)	-	-	10µM	-	10µM	-
c1csc(-c2nn3c(Cn4cnc5ccccc54)nnc3s2)c1	?	-	?	-	?	-
COc1ccc(S(=O)(=O)n2nc(-c3ccc(Cl)cc3)cc2N)cc1	.	-	.	-	.	.
Cc1ccc(S(=O)(=O)NCCCC(=O)C=[N+]=[N-])cc1	-109	-	-	-	13µM	-
c1ccc(OCc2nc3c4c(ncn3n2)-c2ccccc2CC42CCCC2)cc1	-125	-	-	-	?	-
CCOc1cccc(C(=O)c2ccc(O)c(O)c2O)c1	.	-	16µM	-	1.6µM	?
CCCC(C(=O)O)N1C(=O)/C(=C2\C(=O)N(C)c3ccccc32)SC1=S (stereo not drawn)	-	-	25µM	-	-	-
CCCCC/C=C/C=C1/C(=O)C=C[C@@H]1C/C=C\CCCC(=O)O	.	-	-	-	-	-[0.00818 µM]
O=C(O)CC1(CC(=O)Nc2ccc(Br)cc2)CCCCC1	.	-	.	-	-	.
CC[C@H](C)[C@H](NC(=O)[C@H](Cc1ccccc1)NC(=O)[C@H](CC(C)C)NC(=O)[C@H](CCSC)NC(=O)[C@H](CCC(=O)O)NC(=O)[C@H](CCC(=O)O)NC(=O)[C@H](CC(=O)O)NC(=O)[C@H](CO)NC(=O)[C@@H]1CCCN1C(=O)[C@H](CCCCN)NC(=O)[C@@H](N)[C@@H](C)O)C(=O)N[C@@H](Cc1ccc(O)cc1)C(=O)NCC(=O)N[C@@H](Cc1cnc[nH]1)C(=O)N[C@@H](Cc1ccc(O)cc1)C(=O)N[C@@H](CCCCN)C(=O)N[C@@H](CCC(N)=O)C(=O)N[C@@H](C)C(=O)N[C@H](C(=O)N[C@H](C(=O)NCC(=O)N[C@@H](CC(=O)O)C(=O)N[C@H](C(=O)N[C@@H](CC(N)=O)C(=O)N[C@H](C(=O)N[C@@H](CCC(=O)O)C(=O)N[C@@H](CCCNC(=N)N)C(=O)N1CCC[C@H]1C(=O)NCC(=O)N[C@@H](CCSC)C(=O)N[C@@H](CC(C)C)C(=O)N[C@@H](CC(=O)O)C(=O)N[C@@H](Cc1ccccc1)C(=O)N[C@H](C(=O)O)[C@@H](C)O)[C@@H](C)O)[C@@H](C)CC)C(C)C)[C@@H](C)O	.	.	.	-	.	.
COC(=O)c1ccc(C)c(NS(=O)(=O)c2ccc3c(c2)OCCO3)c1	-112.4	-	-	-	7.94µM	-
COc1ccc(NC(=S)Nc2ccc(N)c([N+](=O)[O-])c2)cc1	-	-	?	-	25µM	-
CCC(=O)/C=C1/Sc2ccccc2N1CC	-	-	28µM	-	3.5µM	-
S=C(NCCSCc1ccc(Cl)cc1Cl)Nc1ccccc1	-	-	-	-	-	25µM
O=[N+]([O-])c1cc(CN2CCN(c3cccc(C(F)(F)F)c3)CC2)c2cccnc2c1O	.	-	.	-	18µM	.
SMILES	PNC inhibitor	GLA inh pH 4.5	HPGD inh	GLA spleen mod	ALDH1A1 block	12-hLO inh
CC(=O)Nc1ccc2c(c1)/C(=C/c1ccc([N+](C)(C)C)cc1)c1ccccc1-2	.	.	-	.	-[13.5 µM]	-[11.4 µM]
COc1ccc(C(=O)/C=C/c2ccc(OC)c(CN3CCOCC3)c2)cc1	-	-	-	-	?	-
OC[C@@H]1OC(O)[C@@H](O)[C@H](O)[C@@H]1O (stereo partly drawn)	.	.	.	-	.	.
CC(=O)c1cccc(NC(=S)NC(=O)CC(C)(C)C)c1	-	-	16µM	-	-	-
CCC(OC(=O)c1nsc(Cl)c1Cl)C(=O)NCc1cccs1 (stereo not drawn)	-	-	25µM	-	-	-
CCCc1nc2c(sc3nc4c(cc32)COC(C)(C)C4)c(=O)n1CCN(CC)CC	.	-	.	-	18µM	.
COc1ccc2[nH]cc(CCNc3ccnc(-c4ccccc4C)n3)c2c1	.	.	.	32µM	?	.
COCCNC(=O)C(=O)NCC1OCCCN1S(=O)(=O)c1cccs1 (stereo not drawn)	-	-	-	-	18µM	-
O=C(CCCCCN1C(=O)c2ccccc2C1=O)Nc1ccc(F)cc1	-100	-	18µM	-	?	-
COc1ccc(CNC(=O)C(c2ccc(C)o2)N(Cc2cccs2)C(=O)Cc2cccs2)cc1 (stereo not drawn)	-	-	-	-	3.5µM	-
Cc1ccc(C(=O)NC(=C(Cl)Cl)S(=O)(=O)c2ccc(C)cc2)cc1	?	-	-	-	?	-
O=C(NNC(=S)NC(=O)c1cccs1)c1ccc(NC(=O)c2ccccc2)cc1	-	-	-	-	?	-
O=C(Nc1ccc(C(=O)N2CCOCC2)cc1)Nc1cccc(Cl)c1	-	-	28.2µM	-	-	-
COC(=O)c1ccc(-c2ccc(/C=N/NC(=O)CC3(C)OCCCO3)o2)cc1	.	-	.	-	?	.
Cc1cc(C(=O)OCC(=O)c2ccc3c(c2)OCCO3)c(C)o1	?	-	20µM	-	?	-
COc1ccc(C2C(C#N)=C(N)N(c3ccccc3C#N)C3=C2C(=O)CCC3)cc1CN1CCCC1 (stereo not drawn)	-	-	-	-	-	-
O=C1C=C(c2cccs2)CC(c2cccs2)C1n1cnc([N+](=O)[O-])c1 (stereo not drawn)	-	-	-	-	28µM	-
COc1ccccc1C1/C(=C(/O)c2ccc(C)cc2)C(=O)C(=O)N1CCN1CCOCC1 (stereo not drawn)	?	-	-	-	?	-
Cc1ccc(Cn2nnnc2CN2CCC(O)(c3cccnc3)CC2)cc1	.	-	.	-	?	.
O=C(O)c1ccccc1NS(=O)(=O)c1ccc(F)c(Cl)c1	.	.	-	.	-	-
O=C(NCc1ccco1)C(=O)NCC1OCCCN1S(=O)(=O)c1ccccc1 (stereo not drawn)	-	-	-	-	14µM	-
C[C@@H](C(=O)O)[C@@H]1C[C@@]1(C)[C@@H](NC(=O)OCc1ccccc1)c1ccccc1	-	-	-	-	-	-
Cc1c(=O)n(OCc2ccccc2)c2ccccc2[n+]1[O-]	-	-	-	-	?	-
CCOC(=O)c1c(O)c2cc(Cl)ccc2n(CC)c1=O	.	-	.	-	20µM	.
COc1ccccc1C1CC(=O)NC(SCC(=O)Nc2ccccc2)=C1C#N (stereo not drawn)	-	-	-	-	?	-
CC1CCN(c2nnc(N3CCC(C)CC3)c3ccccc23)CC1	.	-	.	-	-	.
